Measured values reported in PubChem BioAssay (NCATS).
Inconclusive results are not listed. Active and inactive are the calls of the source. The call rests on the fitted dose curve; in most records, active means well fitted curve in the direction sought with a large enough effect; inconclusive means small, poorly fitted or top-dose-only effect, or another doubt; inactive means no such curve, though single readings can be large or run the other way.

assay: HPAF-II 12hr Apoptosis Induction qHTS against the NCATS CANVASS Library (AID 1347358); conditions: HPAF-II caspase-3/7 Caspase-Glo luminescence; series mostly up to 46.1 µM
Text: Natural products and their derivatives continue to be wellsprings of nascent therapeutic potential. However, many laboratories have limited resources for biological evaluation, leaving their previously isolated or synthesized compounds largely or completely untested. To address this issue, the Canvass library of natural products was assembled (https://tripod.nih.gov/canvass), in collaboration with academic and industry researchers, for quantitative high-throughput screening (qHTS) across a diverse set of cell-based and biochemical assays. The pure (>85% purity by liquid chromatography/mass spectrometry [LC/MS]) Canvass library of 346 natural products were submitted by 45 academic laboratories and companies around the world. We collected pure natural products to circumvent deconvolution and structure elucidation due to time and resource limitations. The library was formatted into 1536-well plates and evaluated in 50 qHTS (in an 11-pnt concentration series) bioassays with broad scope of disease-relevant mechanisms. The resulting data set from 50 different assays was then systematically analyzed to identify overall trends and specific natural products with interesting biological activities. Reported herein are the results of each individual qHTS and their corresponding assay protocol. The Caspase-Glo (R) (Promega) is a homogeneous, luminescent assay that measures caspase activity. The detection substrate contains tetrapeptide sequence DEVD in an "add-mix-measure" format. The reagent generates a luminescent signal produced by a thermostable luciferase. The luminescence is proportional to the amount of caspase activity in the assay reaction. National Center for Advancing Translational Sciences (NCATS), Rockville, MD National Institute of Health (NIH), Bethesda, Maryland
Cancer Cell Apoptosis Assay 1. In a 1536 well, white solid bottom tissue culture plates (Corning 7494), HPAF-II cancer cells in DMEM + 10% FBS + 1% P/S media were dispensed in each well at a final concentration of 500 cells / well (5uL volume) using the Multidrop Combi (Thermo Fisher Scientific) dispenser. 2. Compounds were pin transferred (~23nL volume) via Wako Pin-tool (Wako Automation, Richmond VA) equipped with a 1536 pin head. The assay plates were treated with compounds in a concentration series with a final concentration range of 0.17nM to 103uM. 3. Doxorubicin was used as a control in a 16pnt titration (1mM; 1:2 dilution; 16-points; n = 2; column 3, rows 1 - 32) and was pin transferred via Wako Pin-tool equipped with a 1536 pin head. The final concentration range of doxorubicin is 0.1nM - 4uM. 4. The assay plates were incubated for 12 hours at 37 degrees C/5% CO2/95% Rh. 5. 3uL Caspase-Glo 3/7 (R) (Promega) detection reagent was then added to the assay plates (columns 2 - 48, rows 1 - 32) and incubated at room temperature, covered from light, for 15 min. 6. Luminescence signal was acquired via the ViewLux plate reader (PerkinElmer) using a clear filter, 20 second exposure and 2x binning settings.

Compound	outcome
COc1ccc2c(c1)[nH]c1c(C)nccc12	inactive
CO[C@@H](/C=C/CC/C=C/C(=O)O)[C@@H](O)[C@H](C)[C@@H](O)/C(C)=C/[C@H](C)C(=O)CCCC1CC(=O)NC(=O)C1	inactive
NCCc1ccccc1	inactive
c1ccc2c3c([nH]c2c1)CNCC3	inactive
CNCCc1ccccc1	inactive
CCCCC[C@@H]1OC(=O)[C@@H](C)N(C)C(=O)[C@H](CCCCC)OC(=O)C(C)N(C)C(=O)[C@H](CCCCC)OC(=O)[C@@H](C)N(C)C(=O)[C@H](CCCCC)OC(=O)C(C)N(C)C1=O (stereo not given in full)	inactive
COc1ccc2c3c([nH]c2c1)C(C)=NCC3	inactive
CC1=CC2CC[C@@H]3[C@@H](C)C[C@H](C)[C@@H](C1)N23 (stereo not given in full)	inactive
CNCCc1ccc(O)cc1	inactive
CNCCc1c[nH]c2ccccc12	inactive
CN1C(=O)[C@]23CC4C(C)(C)[C@@]5(C[C@@]41CN2CC[C@@]3(C)O)C(=O)Nc1c5ccc2c1OC=CC(C)(C)O2 (stereo not given in full)	inactive
CCC(=O)CCCCC[C@@H]1NC(=O)[C@H]2CCCCN2C(=O)[C@H]([C@@H](C)CC)NC(=O)[C@H](Cc2cn(OC)c3ccccc23)NC1=O	inactive
COc1ccc(C23Oc4cc(OC)cc(OC)c4[C@](O)([C@H](c4ccccc4)C2C(=O)NCCCCNC(=O)c2ccccc2)[C@@H]3O)cc1 (stereo not given in full)	inactive
CCN1C[C@]2(C)CC[C@@H](O)[C@]34C1[C@H](C[C@H]23)C12CCC(CC14)[C@](O)(CO)[C@H]2O (stereo not given in full)	inactive
CC(=O)N[C@H]1CCN2CCC[C@H]12	inactive
CCCC[C@@H]1CC[C@H]2CCCC(CCC)N12 (stereo not given in full)	inactive
O=C(c1ccccc1O)c1[nH]c(Cl)c(Cl)c1-n1c(C(=O)c2ccccc2O)cc(Cl)c1Cl	inactive
CC[C@@H]1CN2CC[C@@]3(O)C(=Nc4cccc(OC)c43)[C@@H]2C[C@@H]1/C(=C\OC)C(=O)OC	inactive
CC[N@@+]1([O-])C[C@]2(C)CC[C@@H](O)[C@@]34C5C[C@H]6CC[C@@]5(C(C[C@H]23)C41)[C@H](O)[C@@]6(O)CO (stereo not given in full)	inactive
CC=C1CN(C=O)[C@H]2C[C@@H]1[C@@H](C(=O)OC)[C@@]13CCOC21Nc1ccccc13 (stereo not given in full)	inactive
CCC[C@H]1CC[C@H]2[C@H](C)CCC[C@H]2N1	inactive
C[C@]12CC(O)C3[C@@H](CCC4C[C@@H](O)CC[C@@]43CO)[C@@]1(O)CCC2C1=CC(=O)OC1 (stereo not given in full)	inactive
CO[C@@H](/C=C/CC/C=C/C(=O)O)[C@@H](O)[C@H](C)/C=C(\C)[C@@H](O)[C@H](C)C(=O)CCCC1CC(=O)NC(=O)C1	inactive
CC1=CC(=O)C2=C(C)C[C@H](O)[C@@H]3[C@H](OC(=O)[C@@H]3C)[C@@H]12	inactive
CN(C)Cc1c[nH]c2ccccc12	inactive
CO[C@H](c1ccccc1)[C@H]1NC(=O)C(C)NC(=O)C(C[C@@H](C)CO)N(C)C(=O)[C@@H](C(O)c2cn(C(C)(C)C3CO3)c3ccccc23)NC(=O)C(C(C)C=C(C)C)NC(=O)C(CC(C)C)N(C)C(=O)C(C(C)C)NC1=O (stereo not given in full)	inactive
COC(=O)C1=C2Nc3ccccc3[C@@]23CCN2CC(C(C)=O)C1C[C@H]23 (stereo not given in full)	inactive
C/C=C1/CN2CC[C@]34C(=Nc5ccccc53)[C@@H]2C[C@@H]1[C@H]4C(=O)OC	inactive
C=C1[C@@H](C)[C@H]2[C@H](Cc3ccccc3)NC(=O)[C@]23OC(=O)/C=C/[C@H](O)CCC[C@@H](C)C/C=C/[C@H]3[C@@H]1O	inactive
CCN1C[C@]2(C)CC[C@H](O)[C@]34C1C(C[C@H]23)[C@@]12CC[C@H](CC14)[C@](O)(COC(=O)c1ccc(OC)c(OC)c1)[C@H]2O (stereo not given in full)	inactive
